Consider 38 molecules from PubChem BioAssay (NCATS).

Inconclusive results are not listed. Entries that show only a call come without a potency. Unmarked numbers belong to inactive results. Activity calls are given as the source filed them. Calls follow the shape of the dose curve; as a rule, active = well fitted cell-killing curve with a large enough effect; inconclusive = small, poorly fitted or top-dose-only effect; inactive = no such curve, though single readings can be large or run the other way.

A short description of this assay: qHTS of pediatric cancer cell lines to identify multiple opportunities for drug repurposing: Primary screen for MG 63 (6-TG R) cells (AID 1347105). Also: nearly all actives have a fitted effect of over 50% in size. The settings on record: MG 63 (6-TG R) viability, CellTiter-Glo, 48 h; series mostly up to 46 µM. In outline: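 Viability was measured as metabolically active cells after 48 hours of treatment, read by CellTiter-Glo luminescence. Compounds were tested at multiple final concentrations, giving concentration-response curves.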
(In qHTS, concentration-response curves come from the screen itself.)
On to `NS(=O)(=O)c1cc2c(cc1Cl)NC(CSCc1ccccc1)=NS2(=O)=O`, for which the Potency result was “inactive”. Same read-out and setting: then `O=C1NC(=O)[C@@]2(CCOc3ccc(F)cc32)N1`, with “inactive”. Still for that read-out and setting: to `Cc1ccc(C(C)C)cc2c(C)ccc1-2` belongs “inactive”; to `Cc1c(Cl)cccc1Nc1ccccc1C(=O)O`, “inactive”; to `O=c1cc(CO)occ1O`, “inactive”. `C#CCN(C)Cc1ccccc1`: the Potency entry is “inactive”. Take `CN(C)CCOC(C)(c1ccccc1)c1ccccn1` (stereo not drawn): the Potency entry is “inactive”. On the same count and under the same terms, then `CCCOC(=O)c1ccccc1`, with “inactive”; and `CC1=C(CC(=O)O)c2cc(F)ccc2/C1=C\c1ccc(S(C)=O)cc1` (stereo not drawn), with “inactive”; and `C[C@H](NC(CCc1ccccc1)C(=O)O)C(=O)N1CCC[C@H]1C(=O)O` (stereo partly drawn), with “inactive”. For the molecule `CC(C)C(=O)c1c(C(C)C)nn2ccccc12`, the Potency result was “inactive”. Same read-out and setting: then `C=Cc1c(C)c2cc3[nH]c(cc4nc(cc5nc(cc1[nH]2)C(C)=C5CCC(=O)O)C(CCC(=O)O)=C4C)c(C)c3C=C`, with “inactive”. The same measure, in the same setting: then `O=C(O)[C@@H]1CSCN1`, with “inactive”; and `CC(=O)Nc1ccc(/C=N/NC(N)=S)cc1`, with “inactive”. Consider `NC1CCN(c2cccc(Cl)n2)CC1`, for which the Potency entry was “inactive”.

In the case of `C=CCn1c(=O)n([C@@H]2O[C@H](CO)[C@@H](O)[C@H]2O)c2nc(N)[nH]c(=O)c21`, the Potency entry was “inactive”. Take `Cc1cccc(C)c1NC(=O)CN(CC(=O)O)CC(=O)O`: the Potency result is “inactive”. Still for that read-out and setting: to `COc1ccc(S(=O)(=O)Nc2nnc(CC(C)C)s2)cc1` belongs “inactive”; to `CC(C)(C)C(=O)NCCCC(=O)O`, “inactive”. Same read-out and setting: to `C[C@@H](O)[C@H](N)C(=O)O` belongs “inactive”. Still for that read-out and setting: then `CC(O)CN(CCN(CC(C)O)CC(C)O)CC(C)O` (stereo not drawn), with “inactive”; and `Cc1cccc(Nc2cc(Cl)nc(SCC(=O)O)n2)c1C`, with “inactive”. As to `O=S(=O)(O)c1cc(I)c(O)c2ncccc12`, the Potency entry was “inactive”. Still for that read-out and setting: to `Cc1ncc(COP(=O)(O)O)c(C=O)c1O` belongs “inactive”; to `Cc1cc(CC(=O)O)n(C)c1C(=O)c1ccc(Cl)cc1`, “inactive”. The same measure, in the same setting: then `CCC(=O)Nc1ccc(O)cc1`, with “inactive”. The same measure, in the same setting: to `CN1[C@@H]2CC[C@H]1CC(OC(=O)C(O)c1ccccc1)C2` (stereo partly drawn) belongs “inactive”; to `CCCCc1ncc(/C=C(\Cc2cccs2)C(=O)O)n1Cc1ccc(C(=O)O)cc1`, “inactive”; to `NS(=O)(=O)c1cc2c(cc1C(F)(F)F)NC(Cc1ccccc1)NS2(=O)=O` (stereo not drawn), “inactive”.

Take `NC(N)=NCCC[C@H](N)C(=O)O`: the activity change, negative = cytotoxic was -20.2% [at 4.84 µM]. As to `CN(C)CCCO[C@@H]1[C@H]2OC(C)(C)O[C@H]2O[C@@H]1C(O)CO` (stereo partly drawn), the Potency entry was “inactive”. In the case of `CC(=O)Oc1c(C)c(C)c2c(c1C)CC[C@@](C)(CCC[C@H](C)CCC[C@H](C)CCCC(C)C)O2`, the Potency result was “inactive”.

Turning to `O=c1cc[nH]c(=O)[nH]1`, the Potency result was “inactive”. On the same count and under the same terms, then `Cn1c(=O)c2c(ncn2CC2OCCO2)n(C)c1=O`, with “inactive”.

On to `N[C@@H](CSSC[C@H](N)C(=O)O)C(=O)O`, for which the activity change, negative = cytotoxic was 0.733% [at 0.597 µM]. On to `COc1cc(C)c(Cc2cnc(N)nc2N)cc1OC`, for which the Potency result was “inactive”. The same measure, in the same setting: then `Nc1ccc(S(=O)(=O)Nc2ccc(Cl)nn2)cc1`, with “inactive”.

On to `O=C1NS(=O)(=O)c2ccccc21`, for which the Potency result is “inactive”.
